These results are taken from PubChem BioAssay AID1117361 (Southern Research Institute, 2015).

The whole screen tested about 3,600 compounds, of which about 900 (25%) were called active. The rule behind the calls is not given here. The list is a sample of the results. Entries with a potency or affinity are not part of this list.

For this assay, the target named is Protein Tat (Human immunodeficiency virus type 1 group M subtype B (isolate HXB2)) (UniProt P04608). As to the kind of experiment: inhibitors of Tat binding to TAR RNA, dose response, counter-screen for Vif-APOBEC3G degradation inhibitor project, biochemical, fluorescence polarization, FAM-labeled TAR RNA (AID 1117361). Particulars: outcome: dose series up to 100 µM unless noted; series mostly up to 100 µM.
For `O=C1CC(c2c(F)cccc2Cl)C2=C(COC2=O)N1` (stereo unspecified), the outcome was inactive. For `COc1cccc(CC(=O)N2CCCC(CO)(Cc3ccc(F)cc3F)C2)c1` (stereo unspecified), the call was inactive. For `Cc1ccc(C(=O)COC(=O)CNC(=O)C(c2ccccc2)c2ccccc2)cc1[N+](=O)[O-]` the value was “inactive”; for `C=CCn1c(SCC(=O)c2c(N)n(C)c(=O)n(C)c2=O)nnc1-c1ccccc1F`, “inactive”. As for `O=c1c2c(-c3ccco3)csc2nc(SCc2cn3cccnc3n2)n1-c1ccccc1`, the result was inactive. As to `N#CCOC(=O)c1sccc1-n1cccc1`, the result was inactive.

Take `O=C(CSc1nnc(-c2ccc(F)cc2)o1)Nc1ccc(S(=O)(=O)N2CCCC2)cc1`: the result was inactive. For `Cc1nnc(NC(=O)c2ccc(C)c(S(=O)(=O)N3CCOCC3)c2)s1` the value was “inactive”; for `Cc1ccc(C(=O)Nc2cccc(C(=O)O)c2)cc1S(=O)(=O)N1CCOCC1`, “inactive”; for `N#CC(=C1SC=CS1)c1nc(-c2ccccc2)cs1`, “inactive”. In the case of `CCOC(=O)C1CCN(c2ncnc3cc(OC)c(OC)cc23)CC1`, the outcome was inactive.

Consider `CCOC(=O)C1CCN(Cc2cnc(Oc3ccc(OC)cc3)s2)CC1`, for which the molecule was called inactive. In the case of `CCOC(=O)CSc1nnc(-c2ccco2)n1C` it was “inactive”; in that of `CSc1ncccc1C(=O)OCC(=O)N1CCOCC1`, “inactive”; in that of `CCN(CC)c1ccc(N=Cc2ccc(N(CC)CC)cc2O)cc1`, “inactive”. For `CCOC(=O)C1C(=O)CC(C)(O)C(C(=O)OCC)C1c1cc(Br)ccc1OC` (stereo unspecified), the molecule was called inactive.

On to `COc1cccc(-c2nn3c(-c4ccccn4)nnc3s2)c1`, for which the molecule was classed as inactive. For `O=C(CSc1nnc(-c2cccnc2)n1Cc1ccco1)c1ccc(Br)cc1` the value was “inactive”; for `N#Cc1ccc(CSc2nnc(Cc3cccs3)n2Cc2ccco2)cc1`, “inactive”.

Regarding `O=C(CCCCn1c(=O)[nH]c2ccsc2c1=O)NCc1cccnc1`, the molecule was classed as inactive. In the case of `COC(=O)c1cc(=O)nc2sc(-c3ccc(F)cc3)nn12` it was “inactive”; in that of `COc1c(OC(C)=O)ccc(/C=C/c2ccc3ccccc3n2)c1[N+](=O)[O-]`, “inactive”; in that of `COC1=C(OC)C(=O)C(Sc2ccc3ccccc3c2)=CC1=O`, “inactive”. Turning to `CCNC(=O)NC(=O)COC(=O)CNC(=O)COc1ccccc1`, the molecule was called inactive. For `CCOC(=O)CNc1nc(-c2ccncc2)nc2ccccc12`, the outcome was inactive. For `Cc1ccc(NC(=O)C(=O)c2c(-c3ccccc3)cc3ccccn23)cc1S(=O)(=O)N1CCOCC1` the value was “inactive”. As for `O=C(C1CC(c2ccccc2O)=NO1)N1CCCCC1` (stereo unspecified), the result was inactive. For the molecule `Cc1ccc(NC2=NCCCCC2)cc1C`, the molecule was classed as inactive.

`Oc1ccc(/C=N/N2CCCCC2)c(O)c1`: the result was inactive. In the case of `Cc1ccc(C(C[N+](=O)[O-])Sc2ccc(N)cc2)cc1` (stereo unspecified) it was “inactive”. In the case of `CCCCc1ccc(NC(=O)CC(C)(C)C)cc1` it was “inactive”. Take `COC(=O)c1sccc1NC(=O)CC1C(=O)NCCN1C(=O)Nc1ccccc1` (stereo unspecified): the molecule was classed as inactive.

In the case of `COc1ccc(C2SCC(C(=O)NCc3ccc(F)cc3)N2C(C)=O)cc1` (stereo unspecified), the molecule was classed as inactive. In the case of `O=C(Nc1ccc(F)c(Cl)c1)c1cccnc1` it was “inactive”; in that of `CC(C)Cc1cc(C(=O)Nc2cccc(O)c2)no1`, “inactive”. For `O=C(NNC(=O)c1cccnc1)Nc1ccc([N+](=O)[O-])cc1` the value was “inactive”; for `Cc1ccc(S(=O)(=O)C2(C(=O)Nc3cccc(F)c3)CC2)cc1`, “inactive”. For `CN1CCN(C(CNC(=O)c2ccc(Br)o2)c2ccc(F)cc2)CC1` (stereo unspecified) the value was “inactive”; for `CCOc1ccc(C2c3c(oc4ccccc4c3=O)C(=O)N2CCCN2CCOCC2)cc1` (stereo unspecified), “inactive”; for `COc1ccc(C(C(C(=O)c2cccs2)N2CCOCC2)N2CCOCC2)cc1OC` (stereo unspecified), “inactive”. For the molecule `CN(C(=O)c1ccc(OC2CCN(S(=O)(=O)N(C)C)CC2)cc1)C1CCCCC1`, the result was inactive.

With `Cc1cccc2nc(C(=O)Nc3cccc(C(=O)NC4CC4)c3)cn12`, the molecule was classed as inactive. For `COc1ccc(NC(=O)Cc2ccc(Cl)cc2)cc1NC(=O)c1ccco1` the value was “inactive”; for `O=C(Nc1ccccc1)NC1CCN(CCCN2C(=O)c3ccccc3C2=O)CC1`, “inactive”. Take `Cc1ccc(NC(=O)Nc2ccc3c(c2)nc(C)n3C)cc1`: the molecule was classed as inactive. For `Cc1cc2nc(C)n(CCCNC(=O)Nc3ccc(F)cc3)c2cc1C` the value was “inactive”. For the molecule `CC(=O)c1cccc(NC(=O)NCCS(C)=O)c1` (stereo unspecified), the outcome was inactive. Turning to `COc1ccc(N2CCN(CCNC(=O)Nc3ccc(Cl)cc3)CC2)cc1`, the result was inactive. For `Cc1ccc(NCc2nnc(SCC(=O)N(Cc3ccccc3)C(C)(C)C)o2)c(C)c1`, the outcome was inactive.

Regarding `CNC(=O)C(=O)N/N=C/c1cccnc1`, the molecule was called inactive.

Regarding `O=C(CN(C(=O)c1cc2c(s1)CCC2)C1CCCC1)NCc1cccs1`, the molecule was called inactive.

As for `CCCc1nc2ccccc2c(=O)n1NC(=O)c1c(O)c2cccc3c2n(c1=O)CCC3`, the result was inactive.

On to `COC(=O)Cc1cc(=O)[nH]c(/N=C(\N)Nc2ccc(C)cc2)n1`, for which the call was inactive. For `O=C(N/N=C\c1ccc(Cl)cc1)C1=NOC2COC3(CCN(c4ccc([N+](=O)[O-])cc4)CC3)OCC12` (stereo unspecified) the value was “inactive”; for `CCC(C)N1CC23C=CC(O2)C(C(=O)OC)C3C1=O` (stereo unspecified), “inactive”. For `COCC(=O)Nc1sc2c(c1C(=O)OC)C(C(=O)OC)CC2` (stereo unspecified) the value was “inactive”; for `CCOC(=O)C1=C(Cc2ccc(Cl)cc2)C(=O)c2ccccc2C1=O`, “inactive”. On to `CCOC(=O)c1c2c(n(Cc3ccccc3)c1C)C(=O)C(=O)c1ccccc1-2`, for which the call was inactive.

Take `O=C(Nc1ccccc1N1CCCCC1)c1ccccc1F`: the molecule was called inactive. For `COc1c(F)c(F)c(C(=O)Nc2ccccc2N2CCN(C(C)=O)CC2)c(F)c1F` the value was “inactive”; for `COc1ccc(S(=O)(=O)N(C(C)=O)c2ccc3oc(=O)sc3c2)cc1`, “inactive”; for `O=C1C(Cl)=C(Oc2ccccc2)C(=O)c2ccccc21`, “inactive”. As for `CC(OC(=O)c1cccc(O)c1)C(=O)N(C)Cc1ccccc1` (stereo unspecified), the molecule was called inactive. In the case of `CC(=O)Nc1ccc(NC(=O)c2sc3nc4c(c(-c5ccc(C)cc5)c3c2N)CCC4)cc1` it was “inactive”. With `CSc1ncccc1C(=O)NCc1nnc2ccccn12`, the outcome was inactive.

Consider `O=C(Cn1c(NCCO)nc2ccccc21)NCC(F)(F)F`, for which the outcome was inactive. In the case of `O=C(CSc1nnc(CN2CCCCC2)n1-c1ccccc1)c1ccc2c(c1)OCO2` it was “inactive”. For `CC(NC(=O)c1ccco1)C(=O)N1CCc2ccccc2C1` (stereo unspecified) the value was “inactive”; for `O=C(CN(C1CCCCC1)C1CCCCC1)N1CCc2ccccc2C1`, “inactive”.

On to `Cc1ccc([C@H]2C(C(=O)O)=CC[C@@H](c3cccc(Cl)c3)N2S(=O)(=O)c2ccc(C)cc2)cc1`, for which the call was inactive. Regarding `COc1ccccc1-n1nnnc1SCC(=O)Nc1cc(C)on1`, the molecule was classed as inactive. `O=c1cc2oc3cc(O)c(O)cc3c(-c3ccccc3O)c-2cc1O`: the result was inactive. For `OC(CN1CCCCC1)CN1CCCCC1` the value was “inactive”; for `CS(=O)(=O)N(CC(=O)N1CCN(Cc2ccccc2)CC1)c1ccc2c(c1)OCCO2`, “inactive”. With `CSCCC(CO)NC(=O)OCc1ccccc1` (stereo unspecified), the molecule was classed as inactive. Consider `C[C@H](NC(=O)OCc1ccccc1)C(=O)NNC(=O)[C@H](C)NC(=O)OCc1ccccc1`, for which the call was inactive. For `O=C(Nc1nnc(C2CC2)o1)c1ccc(S(=O)(=O)N2CCCc3ccccc32)cc1` the value was “inactive”; for `Cc1ccc(N2CC(NC(=O)N3CCN(C(=O)c4ccco4)CC3)CC2=O)cc1` (stereo unspecified), “inactive”; for `CSc1ccc(C2Nc3ccccc3-c3cc(C)nn32)cc1` (stereo unspecified), “inactive”. For `COc1ccc(S(=O)(=O)Nc2ccc3c(c2)OCO3)cc1C`, the molecule was called inactive. For `O=C(CCc1ccc(S(=O)(=O)NCCc2ccccc2)cc1)Nc1ccc2c(c1)OCO2` the value was “inactive”; for `O=C(Nc1ccc2c(c1)OCO2)c1cccc(S(=O)(=O)N2CCCC2)c1`, “inactive”; for `O=S(=O)(Nc1ccc2c(c1)OCCO2)c1cnc[nH]1`, “inactive”.

As to `CS(=O)(=O)N1CCCCC1CCN1CCCCC1` (stereo unspecified), the molecule was called inactive.

`CC1(C)CC(=O)C(C2NCCc3ccccc32)=C(O)C1` (stereo unspecified): the outcome was inactive. In the case of `CCN(CC)CC(=O)Nc1nn(-c2ccccc2)nc1C(N)=O` it was “inactive”; in that of `Cc1ccc(S(=O)(=O)n2cnc3ccccc32)c(C)c1`, “inactive”; in that of `CCCCNC(=O)c1c(O)c2cccc3c2n(c1=O)CCC3`, “inactive”.

On to `N#CC1(c2ccc(NC(=O)c3ccccc3F)cc2)CCCC1`, for which the molecule was called inactive. For `CCCCCn1c(CN2CCN(c3cc(Cl)ccc3C)CC2)nc2c1c(=O)[nH]c(=O)n2C` the value was “inactive”; for `CCOc1c(OC)cccc1C1CC(=O)Nc2cc3c(cc21)OCCO3` (stereo unspecified), “inactive”; for `CCc1ccccc1N(CC)C(=O)CCc1nc(-c2ccc(C)cc2)no1`, “inactive”. On to `NS(=O)(=O)c1ccc(NC(=O)COC(=O)CC2Sc3ccccc3NC2=O)cc1` (stereo unspecified), for which the molecule was classed as inactive. Regarding `COc1cc(C(C2C(=O)CC(C)(C)CC2=O)C2C(=O)CC(C)(C)CC2=O)cc(OC)c1OC`, the molecule was called inactive. For `O=C(Nc1cc(Cl)ccc1Oc1ccccc1)c1cnccn1` the value was “inactive”; for `Cc1cn(C2CCCCO2)c(=O)[nH]c1=O` (stereo unspecified), “inactive”. For `CN(C)NC1CCS(=O)(=O)C1` (stereo unspecified) the value was “inactive”; for `O=C(Cn1cnc2c(nnn2Cc2ccc(F)cc2)c1=O)NCc1ccco1`, “inactive”; for `Cn1nnnc1SCC(=O)NCc1ccco1`, “inactive”. For the molecule `COc1ccc2c(c1OC)C(=O)OC2Nc1nc(-c2cc3cc([N+](=O)[O-])ccc3oc2=O)cs1` (stereo unspecified), the molecule was classed as inactive.

For the molecule `CCOc1ccc(CCNC(=O)C2CC(C)=CCC2C(=O)O)cc1OCC` (stereo unspecified), the outcome was inactive. Regarding `COc1ccc2c(=O)c3c(=O)n(-c4ccc(C)cc4)c(-c4ccccc4)nc3oc2c1`, the call was inactive.

On to `CCC(Sc1nc2cc(OC)c(OC)cc2c(=O)n1Cc1ccco1)C(=O)NCCOC` (stereo unspecified), for which the call was inactive. For the molecule `CCN1/C(=C(\O)c2ccccc2)C(=O)c2ccccc2S1(=O)=O`, the result was inactive.

Regarding `COc1ccc(C2C(C#N)=C(N)Oc3n[nH]c(C)c32)cc1Cn1nnc2ccccc21` (stereo unspecified), the call was inactive. For `NC(=O)C1CCN(C(=O)C23CC4CC(CC(C4)C2)C3)CC1` the value was “inactive”.
